Experimental data as given in the supplement of paper PMC10849652.
Targets with a hit are over-represented here; the source holds about 7,900 in all. About 0.6% of all pairs of compound and target were hits. A number with no mark means an inactive call.

What was measured:
Assay in all cases: log2 fold change, soluble protein after heating vs DMSO (PISA); higher = thermal stabilisation; K562 cells, 10 uM, 30 min; active = over 0.2 and 3.5 SD of the protein, either way, in both replicates (recomputed)
[1] = compound: CN1CCN(CCOc2cc(OC3CCOCC3)c3c(Nc4c(Cl)ccc5c4OCO5)ncnc3c2)CC1 [saracatinib]
Method in brief: (§1)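 Soluble protein was quantified by TMTpro 16plex LC-MS/MS after channel sums were equalised. It was obtained as the supernatant after 21,000xg for 90 min from pooled aliquots of K562 cells (2×10^6 cells/mL, 10 μM compound, 30 min) heated for 3 min across 48°C-58°C and extracted in PBS with 0.5% NP-40 at 4°C. Thermal stability values are relative to control samples and come from duplicates. They are given as log2 fold changes.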

[2] = compound: CN1CCN(c2nc(C3=C(c4c[nH]c5ccccc45)C(=O)NC3=O)c3ccccc3n2)CC1 [sotrastaurin]
Method in brief: as §1

[3] = compound: CN1CC[C@H](c2c(O)cc(O)c3c(=O)cc(-c4ccccc4Cl)oc23)[C@H](O)C1 [alvocidib]
Method in brief: as §1

[4] = compound: CN1CCc2c(c3ccccc3n2Cc2ccc(C(=O)NO)cc2)C1 [Tubastatin A]
Method in brief: as §1

[5] = compound: CNC(=O)C1=CC=CC=C1NC2=NC(=NC=C2Cl)NC3=C(C=C(C=C3)N4CCOCC4)OC
Method in brief: as §1

[6] = compound: CNC(=O)c1ccc(Nc2ncc(C(F)(F)F)c(NCc3nccnc3N(C)S(C)(=O)=O)n2)cc1 [defactinib]
Method in brief: as §1

[7] = compound: CNCc1ccc(-c2[nH]c3cc(F)cc4c3c2CCNC4=O)cc1 [rucaparib]
Method in brief: as §1

[8] = compound: CNc1nc(-c2ccc3c(N)n[nH]c3c2)cc(N2C[C@@H](C(=O)NC3CCCCC3)CC[C@H]2C)n1
Method in brief: as §1

[9] = compound: COC(=O)N[C@@H](C)CNc1nccc(-c2cn(C(C)C)nc2-c2cc(Cl)cc(NS(C)(=O)=O)c2F)n1 [encorafenib]
Method in brief: as §1

[10] = compound: COC(=O)[C@H](CCSC)NC(=O)C1=C(C=C(C=C1)NC[C@H](CS)N)C2=CC=CC=C2
Method in brief: as §1

[11] = compound: COC1=CC=C(C=C1)CN2C=CC3=C2C=C(C=C3)C(=O)NO
Method in brief: as §1

[12] = compound: CON(C)C(=O)N1N=C(c2cc(F)ccc2F)S[C@@]1(CCCN)c1ccccc1 [filanesib]
Method in brief: as §1

[13] = compound: CO[C@H]1C[C@@H]2CC[C@@H](C)[C@@](O)(O2)C(=O)C(=O)N2CCCC[C@H]2C(=O)O[C@H]([C@H](C)C[C@@H]2CC[C@H](n3cnnn3)[C@H](OC)C2)CC(=O)[C@H](C)/C=C(\C)[C@@H](O)[C@@H](OC)C(=O)[C@H](C)C[C@H](C)/C=C/C=C/C=C/1C [zotarolimus]
Method in brief: as §1

[14] = compound: COc1cc(C(=O)O)ccc1NC(=O)[C@@H]1N[C@@H](CC(C)(C)C)[C@](C#N)(c2ccc(Cl)cc2F)[C@H]1c1cccc(Cl)c1F [idasanutlin]
Method in brief: as §1

[15] = compound: COc1cc(Nc2ncc3c(n2)-c2ccc(Cl)cc2C(c2c(F)cccc2OC)=NC3)ccc1C(=O)O [alisertib]
Method in brief: as §1

[16] = compound: COc1cc2nc(-c3cc(F)ccc3O)nc(N[C@@H]3CNC[C@H]3C(C)(C)O)c2cc1OC
Method in brief: as §1

[17] = compound: COc1cc2ncnc(Nc3ccc(F)c(Cl)c3)c2cc1OCCCN1CCOCC1 [gefitinib]
Method in brief: as §1

[18] = compound: COc1cccc2cc(-c3nc([C@H]4CC[C@H](C(=O)O)CC4)n4ncnc(N)c34)[nH]c12
Method in brief: as §1

[19] = compound: CS(=O)(=O)CCNCc1ccc(-c2ccc3ncnc(Nc4ccc(OCc5cccc(F)c5)c(Cl)c4)c3c2)o1 [lapatinib]
Method in brief: as §1

[20] = compound: CS(=O)(=O)N1CCN(Cc2cc3nc(-c4cccc5[nH]ncc45)nc(N4CCOCC4)c3s2)CC1 [pictilisib]
Method in brief: as §1

Sequence of UniProt Q13123 (Q13123 whole entry, looked up): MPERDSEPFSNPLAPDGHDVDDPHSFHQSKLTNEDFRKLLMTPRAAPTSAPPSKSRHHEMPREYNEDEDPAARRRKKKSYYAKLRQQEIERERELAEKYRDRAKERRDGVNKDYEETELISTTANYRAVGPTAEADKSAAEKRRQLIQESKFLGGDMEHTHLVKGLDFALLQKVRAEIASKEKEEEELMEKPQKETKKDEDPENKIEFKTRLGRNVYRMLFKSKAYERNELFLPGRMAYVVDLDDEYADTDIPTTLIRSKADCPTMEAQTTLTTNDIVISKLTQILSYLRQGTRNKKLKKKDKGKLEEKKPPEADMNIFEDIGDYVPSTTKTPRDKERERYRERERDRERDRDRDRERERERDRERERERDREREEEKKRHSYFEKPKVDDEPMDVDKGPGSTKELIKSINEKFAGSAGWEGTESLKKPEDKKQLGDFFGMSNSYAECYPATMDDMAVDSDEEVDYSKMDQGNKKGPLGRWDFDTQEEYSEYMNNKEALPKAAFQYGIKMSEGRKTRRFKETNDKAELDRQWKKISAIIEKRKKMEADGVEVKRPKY
Sequence of UniProt P23368 (P23368 whole entry, looked up): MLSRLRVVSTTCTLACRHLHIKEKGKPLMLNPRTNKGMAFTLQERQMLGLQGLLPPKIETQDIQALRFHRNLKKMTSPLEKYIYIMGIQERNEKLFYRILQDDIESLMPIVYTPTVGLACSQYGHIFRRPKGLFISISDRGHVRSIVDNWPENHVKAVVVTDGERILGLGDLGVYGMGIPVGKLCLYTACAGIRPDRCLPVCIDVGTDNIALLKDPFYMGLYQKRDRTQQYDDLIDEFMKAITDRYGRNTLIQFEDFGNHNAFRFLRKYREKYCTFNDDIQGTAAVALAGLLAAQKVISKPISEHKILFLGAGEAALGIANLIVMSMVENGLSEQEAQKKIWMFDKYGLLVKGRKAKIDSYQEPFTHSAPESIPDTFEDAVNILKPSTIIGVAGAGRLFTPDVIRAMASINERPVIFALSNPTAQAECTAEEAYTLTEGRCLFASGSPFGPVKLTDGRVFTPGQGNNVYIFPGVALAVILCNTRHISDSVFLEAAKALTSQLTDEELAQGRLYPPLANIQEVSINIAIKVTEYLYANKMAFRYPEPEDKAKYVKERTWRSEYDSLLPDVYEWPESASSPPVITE
Sequence of UniProt P13473 (P13473 whole entry, looked up): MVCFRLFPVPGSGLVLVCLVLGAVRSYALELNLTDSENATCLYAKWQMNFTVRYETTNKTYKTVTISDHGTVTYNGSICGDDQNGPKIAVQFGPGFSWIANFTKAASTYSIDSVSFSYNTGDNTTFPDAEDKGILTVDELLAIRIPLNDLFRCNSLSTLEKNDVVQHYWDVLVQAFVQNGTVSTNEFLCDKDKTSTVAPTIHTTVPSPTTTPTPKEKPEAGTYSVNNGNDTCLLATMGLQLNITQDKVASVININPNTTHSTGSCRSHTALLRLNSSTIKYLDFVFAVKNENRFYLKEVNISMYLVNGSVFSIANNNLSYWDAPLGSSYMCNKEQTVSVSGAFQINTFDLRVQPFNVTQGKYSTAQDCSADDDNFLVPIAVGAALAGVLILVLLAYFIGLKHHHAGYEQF
Sequence of UniProt Q96GA3 (Q96GA3 whole entry, looked up): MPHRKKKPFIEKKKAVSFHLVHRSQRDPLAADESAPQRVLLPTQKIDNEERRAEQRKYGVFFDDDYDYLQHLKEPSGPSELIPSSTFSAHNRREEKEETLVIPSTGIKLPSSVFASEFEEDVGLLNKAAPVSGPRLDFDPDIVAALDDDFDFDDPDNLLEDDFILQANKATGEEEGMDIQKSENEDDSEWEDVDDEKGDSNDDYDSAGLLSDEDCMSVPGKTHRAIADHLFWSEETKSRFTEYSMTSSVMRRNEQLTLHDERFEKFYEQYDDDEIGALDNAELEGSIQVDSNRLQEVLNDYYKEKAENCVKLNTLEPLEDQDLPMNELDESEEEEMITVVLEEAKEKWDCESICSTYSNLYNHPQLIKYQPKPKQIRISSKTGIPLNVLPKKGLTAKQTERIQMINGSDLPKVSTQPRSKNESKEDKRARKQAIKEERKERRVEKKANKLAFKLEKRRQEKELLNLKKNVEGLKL
Sequence of UniProt Q9H3F6 (Q9H3F6 whole entry, looked up): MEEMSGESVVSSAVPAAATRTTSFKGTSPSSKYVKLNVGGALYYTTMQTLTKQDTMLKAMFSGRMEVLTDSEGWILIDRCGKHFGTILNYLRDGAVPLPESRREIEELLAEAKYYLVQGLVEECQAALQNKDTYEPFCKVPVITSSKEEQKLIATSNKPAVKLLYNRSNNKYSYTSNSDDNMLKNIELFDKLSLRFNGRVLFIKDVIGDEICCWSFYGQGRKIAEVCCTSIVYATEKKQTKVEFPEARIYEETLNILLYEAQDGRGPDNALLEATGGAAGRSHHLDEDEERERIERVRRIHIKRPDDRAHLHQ
Sequence of UniProt Q99661 (Q99661 whole entry, looked up): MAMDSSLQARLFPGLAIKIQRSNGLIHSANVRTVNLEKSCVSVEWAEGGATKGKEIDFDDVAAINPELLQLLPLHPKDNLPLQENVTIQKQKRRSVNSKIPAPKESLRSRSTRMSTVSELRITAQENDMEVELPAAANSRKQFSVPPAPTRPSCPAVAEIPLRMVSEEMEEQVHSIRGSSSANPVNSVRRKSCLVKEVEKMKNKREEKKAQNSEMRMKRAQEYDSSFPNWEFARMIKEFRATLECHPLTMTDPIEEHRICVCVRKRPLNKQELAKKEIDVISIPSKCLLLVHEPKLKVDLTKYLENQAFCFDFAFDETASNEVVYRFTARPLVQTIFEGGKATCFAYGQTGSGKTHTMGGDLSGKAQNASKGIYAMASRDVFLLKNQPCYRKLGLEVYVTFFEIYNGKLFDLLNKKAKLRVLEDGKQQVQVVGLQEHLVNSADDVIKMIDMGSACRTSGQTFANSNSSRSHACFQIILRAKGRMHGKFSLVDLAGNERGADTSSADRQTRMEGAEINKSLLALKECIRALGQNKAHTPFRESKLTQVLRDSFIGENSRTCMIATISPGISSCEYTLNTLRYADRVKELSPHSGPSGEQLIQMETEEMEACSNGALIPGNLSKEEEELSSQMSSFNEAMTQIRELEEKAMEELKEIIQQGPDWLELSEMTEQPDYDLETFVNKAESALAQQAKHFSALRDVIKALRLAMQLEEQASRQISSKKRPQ
Sequence of UniProt Q6P9B6 (Q6P9B6 whole entry, looked up): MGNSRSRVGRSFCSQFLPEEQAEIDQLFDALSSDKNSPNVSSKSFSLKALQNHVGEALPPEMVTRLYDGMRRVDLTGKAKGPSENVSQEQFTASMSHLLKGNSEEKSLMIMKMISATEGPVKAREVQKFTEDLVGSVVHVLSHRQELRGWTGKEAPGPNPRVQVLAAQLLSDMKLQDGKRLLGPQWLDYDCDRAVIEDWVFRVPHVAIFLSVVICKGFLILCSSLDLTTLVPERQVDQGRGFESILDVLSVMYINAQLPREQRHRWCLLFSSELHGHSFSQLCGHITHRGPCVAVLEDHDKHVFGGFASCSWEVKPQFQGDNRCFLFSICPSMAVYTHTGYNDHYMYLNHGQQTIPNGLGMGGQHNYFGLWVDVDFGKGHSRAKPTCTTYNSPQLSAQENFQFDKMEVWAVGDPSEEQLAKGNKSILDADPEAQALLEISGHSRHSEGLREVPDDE
Sequence of UniProt Q14693 (Q14693 whole entry, looked up): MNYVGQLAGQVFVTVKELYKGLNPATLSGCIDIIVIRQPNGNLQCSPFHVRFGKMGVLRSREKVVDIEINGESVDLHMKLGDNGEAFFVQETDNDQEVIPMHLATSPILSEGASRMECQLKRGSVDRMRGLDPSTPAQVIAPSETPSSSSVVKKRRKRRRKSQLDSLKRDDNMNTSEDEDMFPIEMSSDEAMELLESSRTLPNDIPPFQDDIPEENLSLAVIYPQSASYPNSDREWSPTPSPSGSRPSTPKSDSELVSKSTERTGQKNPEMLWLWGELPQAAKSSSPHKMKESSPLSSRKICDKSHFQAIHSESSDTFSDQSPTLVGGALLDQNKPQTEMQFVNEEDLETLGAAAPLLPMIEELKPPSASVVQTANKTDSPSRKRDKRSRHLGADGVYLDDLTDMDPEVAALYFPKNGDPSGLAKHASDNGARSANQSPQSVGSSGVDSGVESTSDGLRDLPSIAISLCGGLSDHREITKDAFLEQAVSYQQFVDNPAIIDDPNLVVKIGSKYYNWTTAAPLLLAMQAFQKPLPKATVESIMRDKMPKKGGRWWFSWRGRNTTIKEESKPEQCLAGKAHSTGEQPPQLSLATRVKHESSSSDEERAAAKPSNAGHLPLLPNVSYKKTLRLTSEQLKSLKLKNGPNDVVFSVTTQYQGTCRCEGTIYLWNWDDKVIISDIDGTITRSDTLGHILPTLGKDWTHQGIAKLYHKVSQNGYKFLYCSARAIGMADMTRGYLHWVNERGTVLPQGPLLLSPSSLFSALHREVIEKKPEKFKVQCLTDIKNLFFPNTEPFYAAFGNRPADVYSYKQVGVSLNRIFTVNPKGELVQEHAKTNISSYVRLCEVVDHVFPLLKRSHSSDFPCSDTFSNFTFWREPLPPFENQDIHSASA
Sequence of UniProt P07948 (P07948 whole entry, looked up): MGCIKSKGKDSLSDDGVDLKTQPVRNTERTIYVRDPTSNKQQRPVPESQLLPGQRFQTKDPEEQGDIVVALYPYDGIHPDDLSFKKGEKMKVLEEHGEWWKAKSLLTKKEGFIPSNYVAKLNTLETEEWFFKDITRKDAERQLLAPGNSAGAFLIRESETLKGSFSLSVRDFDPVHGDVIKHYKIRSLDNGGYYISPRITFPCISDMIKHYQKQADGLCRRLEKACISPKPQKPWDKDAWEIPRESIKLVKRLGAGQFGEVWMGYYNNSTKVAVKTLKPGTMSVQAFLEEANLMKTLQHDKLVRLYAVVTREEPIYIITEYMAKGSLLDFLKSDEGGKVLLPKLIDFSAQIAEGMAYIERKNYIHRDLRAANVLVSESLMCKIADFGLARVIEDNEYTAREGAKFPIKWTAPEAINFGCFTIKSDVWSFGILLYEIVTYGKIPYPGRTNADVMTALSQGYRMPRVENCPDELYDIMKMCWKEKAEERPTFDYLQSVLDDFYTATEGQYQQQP

Row | Target | log2 fold change [1] | log2 fold change [2] | log2 fold change [3] | log2 fold change [4] | log2 fold change [5] | log2 fold change [6] | log2 fold change [7] | log2 fold change [8] | log2 fold change [9] | log2 fold change [10] | log2 fold change [11] | log2 fold change [12] | log2 fold change [13] | log2 fold change [14] | log2 fold change [15] | log2 fold change [16] | log2 fold change [17] | log2 fold change [18] | log2 fold change [19] | log2 fold change [20]
1 | MEPCE (UniProt Q7L2J0) | -0.019 | -0.022 | -0.112 | -0.104 | -0.052 | -0.192 | -0.056 | 0.049 | 0.067 | -0.077 | -0.706 (active) | 0.042 | 0.042 | 0.036 | -0.093 | -0.167 | 0.078 | 0.013 | 0.102 | -0.013
2 | KPNB1 (UniProt Q14974) | -0.076 | -0.21 | -0.01 | 0.031 | 0.043 | -0.039 | 0.126 | 0.032 | 0.201 | -0.063 | 0.033 | -0.024 | 0.052 | -0.048 | -0.07 | -0.065 | -0.063 | -0.076 | -0.001 | -0.032
3 | LPIN1 isoform 7 (UniProt Q14693) | 0.003 | -0.093 | -0.059 | 0.041 | -0.113 | -0.03 | -0.054 | -0.13 | 0.009 | 0.035 | -0.079 | 0.047 | -0.048 | -0.03 | 0.046 | 0.017 | -0.018 | -0.041 | -0.101 | -0.035
4 | KLHDC4 (UniProt Q8TBB5) | -0.006 | -0.037 | 0.074 | -0.072 | 0.02 | 0.021 | 0.115 | -0.029 | 0.106 | -0.066 | -0.045 | 0.435 (active) | 0.044 | 0.199 | -0.023 | 0.076 | 0.03 | 0.1 | -0.026 | 0.029
5 | KIF2C (UniProt Q99661) | 0.003 | -0.048 | -0.019 | 0.024 | -0.017 | -0.051 | 0.019 | 0.064 | 0.142 | -0.092 | 0.063 | -0.033 | 0.001 | -0.046 | -0.008 | 0.09 | 0.006 | -0.081 | -0.048 | 0.008
6 | LIMA1 isoform 4 (UniProt Q9UHB6) | 0.046 | -0.109 | 0.111 | 0.014 | -0.033 | -0.015 | 0.074 | -0.089 | 0.017 | 0.01 | -0.044 | 0.178 | 0.021 | 0.008 | -0.028 | 0.171 | 0.077 | 0.11 | -0.126 | -0.1
7 | IWS1 (UniProt Q96ST2) | -0.042 | 0.021 | 0.336 (active) | 0.04 | -0.054 | 0.035 | 0.032 | -0.034 | -0.1 | -0.127 | 0.007 | -0.013 | -0.006 | -0.105 | -0.068 | 0.124 | -0.055 | 0.055 | -0.077 | -0.011
8 | LTV1 (UniProt Q96GA3) | -0.09 | -0.037 | 0.151 | 0.16 | 0.083 | 0.145 | 0.074 | 0.081 | 0.109 | -0.061 | -0.019 | 0.17 | 0.067 | 0.133 | -0.06 | 0.022 | -0.097 | -0.095 | 0.05 | 0
9 | KCTD10 (UniProt Q9H3F6) | 0.221 | -0.002 | 0.018 | 0.071 | -0.011 | 0.013 | -0.07 | 0.007 | 0.015 | -0.07 | 0.086 | 0.177 | -0.095 | -0.049 | -0.06 | 0.079 | -0.03 | -0.105 | 0.001 | -0.039
10 | MED1 (UniProt Q15648) | 0.001 | -0.092 | -0.11 | -0.025 | 0.042 | -0.005 | 0.067 | -0.045 | 0.009 | 0.033 | -0.051 | 0.116 | 0.042 | 0.056 | -0.056 | -0.063 | -0.039 | 0.016 | 0.114 | 0.077
11 | LYN (UniProt P07948) | -0.198 | -0.08 | 0 | 0.026 | -0.287 | -0.174 | 0.13 | -0.022 | 0.009 | 0.038 | -0.074 | 0.021 | 0.07 | -0.01 | 0.002 | 0.259 | -0.036 | 0.081 | 0.011 | 0.112
12 | LAMP2 (UniProt P13473) | 0.078 | 0.123 | 0.056 | -0.061 | 0.105 | -0.047 | -0.055 | -0.088 | -0.026 | 0.062 | -0.125 | -0.058 | -0.022 | -0.005 | -0.006 | -0.012 | 0.005 | 0.084 | -0.079 | 0.046
13 | KDM1A isoform 2 (UniProt O60341) | -0.061 | -0.139 | -0.108 | 0.127 | -0.032 | -0.065 | 0.14 | 0.021 | 0.052 | -0.032 | 0.019 | 0.004 | -0.009 | -0.03 | -0.055 | 0.07 | 0.022 | -0.036 | 0.068 | -0.008
14 | MEAK7 (UniProt Q6P9B6) | 0.043 | -0.004 | -0.056 | 0.028 | -0.088 | -0.041 | 0.008 | 0.026 | 0.02 | 0.088 | -0.046 | -0.109 | -0.002 | -0.013 | -0.012 | -0.101 | -0.142 | -0.055 | 0.087 | -0.063
15 | ME2 (UniProt P23368) | 0.061 | 0.014 | 0.022 | 0.026 | 0.151 | -0.037 | -0.011 | -0.11 | 0.015 | 0.034 | -0.037 | 0.012 | -0.052 | 0.196 | 0.002 | 0.076 | 0.023 | -0.046 | -0.003 | 0.056
16 | IK (UniProt Q13123) | -0.006 | -0.037 | 0.108 | 0.05 | -0.036 | 0.013 | 0.198 | -0.059 | 0.197 | 0.002 | 0.056 | 0.156 | 0.007 | 0.102 | -0.044 | 0.07 | 0.027 | -0.096 | -0.008 | -0.035
